“And” between values parts separate entries of the source, which are not always exact repeats. Equal entries are not always repeated. Screen size: about 5,500 compounds; about 2,000 (36%) were called active. Another 18% or so got no clear call; they are omitted. No stated cut-off is given here; in the data, active means normalized growth mostly below about 0.91 (no sharp cut-off); inconclusive means no clear call, values can overlap the other calls; inactive means mostly above about 0.92. The list shows a part of the results.
Test: chemical genetic growth profiling, strain panel (AID 1159580);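 further: tested at 20 µM; growth read once vehicle control cultures reached saturation at 30 °C; 1 = growth at the plate median or of vehicle wells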
Conditions: S. cerevisiae deletion strains, growth OD

Measured: normalized growth

C[C@]12CCC3C(CC[C@H]4CC(=O)CC[C@]34C)C1CCC2=O (stereo partly specified)
0.743 (active) and 0.898 (inactive): locus YJL095W, strain BCK1, stronger effect = lower value
active: locus YAL021C, strain ccr4, stronger effect = lower value 0.737 | locus YBR009C, strain hhf1, stronger effect = lower value 0.79 | locus YBR021W, strain FUR4, stronger effect = lower value 0.781 | locus YCL011C, strain gbp2, stronger effect = lower value 0.86 | locus YDL035C, strain GPR1, stronger effect = lower value 0.787 | locus YDL192W, strain arf1, stronger effect = lower value 0.866 | locus YDR137W, strain rgp1, stronger effect = lower value 0.549 | locus YDR159W, strain sac3, stronger effect = lower value 0.799 | locus YDR162C, strain NBP2, stronger effect = lower value 0.408 | locus YDR195W, strain ref2 1.28 [resistant] | locus YDR318W, strain mcm21, stronger effect = lower value 0.895 | locus YDR388W, stronger effect = lower value 0.86 | locus YDR392W, strain spt3, stronger effect = lower value 0.495 | locus YDR502C, strain sam2, stronger effect = lower value 0.835 | locus YEL003W, strain gim4, stronger effect = lower value 0.774 | locus YER155C, strain BEM2 (second series), stronger effect = lower value 0.753 | locus YGL173C, strain kem1, stronger effect = lower value 0.821 | locus YGL240W, strain doc1, stronger effect = lower value 0.768 | locus YGR135W, strain pre9, stronger effect = lower value 0.856 | locus YGR252W, strain gcn5, stronger effect = lower value 0.692 | locus YHR142W, strain chs7, stronger effect = lower value 0.803 | locus YIL066C, strain RNR3, stronger effect = lower value 0.795 | locus YJL095W, strain BCK1 (second series), stronger effect = lower value 0.632 | locus YJL129C, strain trk1, stronger effect = lower value 0.851 | locus YJL164C, strain tpk1, stronger effect = lower value 0.847 | locus YJL166W, strain qcr8, stronger effect = lower value 0.815 | locus YJL187C, strain SWE1, stronger effect = lower value 0.923
inactive: locus YAL026C, strain drs2, stronger effect = lower value 0.949 | locus YAL030W, strain snc1, stronger effect = lower value 0.938 | locus YBL061C, strain skt5, stronger effect = lower value 0.987 | locus YBR023C, strain chs3, stronger effect = lower value 0.942 | locus YBR171W, strain sec66, stronger effect = lower value 1 | locus YBR229C, strain ROT2, stronger effect = lower value 0.964 | locus YBR231C, strain swc5, stronger effect = lower value 0.999 | locus YBR279W, strain paf1, stronger effect = lower value 0.983 | locus YCL016C, strain dcc1, stronger effect = lower value 0.94 | locus YCL029C, strain bik1, stronger effect = lower value 0.948 | locus YCL069W, strain vba3, stronger effect = lower value 0.979 | locus YCR088W, strain abp1, stronger effect = lower value 1.03 | locus YDL005C, strain med2, stronger effect = lower value 1.03 | locus YDL040C, strain nat1, stronger effect = lower value 1.03 | locus YDL074C, strain BRE1, stronger effect = lower value 0.795 | locus YDL101C, strain DUN1, stronger effect = lower value 0.978 | locus YDL185W, strain tfp1, stronger effect = lower value 0.932 | locus YDR001C, strain nth1, stronger effect = lower value 1.03 | locus YDR069C, strain doa4, stronger effect = lower value 0.942 | locus YDR101C, strain arx1, stronger effect = lower value 0.947 | locus YDR150W, strain NUM1, stronger effect = lower value 1.01 | locus YDR297W, strain sur2, stronger effect = lower value 0.939 | locus YDR334W, strain swr1, stronger effect = lower value 1.05 | locus YDR335W, strain msn5, stronger effect = lower value 0.932 | locus YEL037C, strain rad23, stronger effect = lower value 1.01 | locus YEL061C, strain CIN8 (second series), stronger effect = lower value 1.01 | locus YEL061C, strain CIN8, stronger effect = lower value 0.994 | locus YER015W, strain faa2, stronger effect = lower value 0.985 | locus YER016W, strain bim1, stronger effect = lower value 0.998 | locus YER110C, stronger effect = lower value 0.958 | locus YER111C, strain swi4, stronger effect = lower value 0.998 | locus YER155C, strain BEM2, stronger effect = lower value 1.04 | locus YER167W, strain BCK2, stronger effect = lower value 0.966 | locus YFR010W, strain ubp6, stronger effect = lower value 0.973 | locus YGL078C, strain dbp3, stronger effect = lower value 0.943 | locus YGL086W, strain mad1, stronger effect = lower value 0.971 | locus YGL167C, strain pmr1, stronger effect = lower value 1.02 | locus YGL227W, strain vid30, stronger effect = lower value 1.08 | locus YGL248W, strain PDE1, stronger effect = lower value 0.912 | locus YGL253W, strain hxk2, stronger effect = lower value 0.92 | locus YHR013C, strain ard1, stronger effect = lower value 0.978 | locus YHR027C, strain rpn1, stronger effect = lower value 0.985 | locus YHR030C, strain SLT2, stronger effect = lower value 0.974 and 0.898 | locus YHR079C, strain IRE1 (second series), stronger effect = lower value 0.991 | locus YHR079C, strain IRE1, stronger effect = lower value 0.901 | locus YHR094C, strain hxt1, stronger effect = lower value 0.997 | locus YHR129C, strain ARP1, stronger effect = lower value 0.96 | locus YHR200W, strain rpn10, stronger effect = lower value 0.928 | locus YIL073C, strain SPO22, stronger effect = lower value 0.782 | locus YIL125W, strain kgd1, stronger effect = lower value 0.989 | locus YIR030C, strain dcg1, stronger effect = lower value 0.976 | locus YJL092W, strain hpr5, stronger effect = lower value 0.978 | locus YJL115W, strain asf1, stronger effect = lower value 1.01 | locus YJL134W, strain LCB3, stronger effect = lower value 1.01 | locus YJL154C, strain vps35, stronger effect = lower value 1.03 | locus YJL168C, strain set2, stronger effect = lower value 1 | locus YJL187C, strain SWE1 (second series), stronger effect = lower value 0.92 | locus YJR043C, strain POL32, stronger effect = lower value 0.883

— PubChem BioAssay AID1159580 (chemical genetic matrix, 2015)
